The full list was thinned out, with hits kept by preference.
Shiga inhibitor: inhibitors of Shiga toxin in Vero cells; 290,000 tested, 9.2% active; inhibition, % at 38.7 µM; Vero cells, Shiga toxin protein synthesis inhibition reporter; in the data active = inhibition mostly above about 28%, no sharp cut-off; inactive = mostly below about 43%; also: 0% is about no effect
AmpC detergent: inhibitors of E. coli AmpC beta-lactamase with detergent. P00811. AmpC hydrolysis of nitrocefin, absorbance 480 nm, 0.01% Triton. Potency, µM (series often up to 114 µM), for the others: at the highest dose activity change, negative = inhibition, usual class: inhibitors. 370,000 tested, 0.041% active;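 also: potency is read from the fitted curve at half-maximal effect; 0% = no-compound wells and -100% = no-enzyme wells; nearly all actives have a fitted effect of over 25% in size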
Target sequence (P00811 whole entry, looked up): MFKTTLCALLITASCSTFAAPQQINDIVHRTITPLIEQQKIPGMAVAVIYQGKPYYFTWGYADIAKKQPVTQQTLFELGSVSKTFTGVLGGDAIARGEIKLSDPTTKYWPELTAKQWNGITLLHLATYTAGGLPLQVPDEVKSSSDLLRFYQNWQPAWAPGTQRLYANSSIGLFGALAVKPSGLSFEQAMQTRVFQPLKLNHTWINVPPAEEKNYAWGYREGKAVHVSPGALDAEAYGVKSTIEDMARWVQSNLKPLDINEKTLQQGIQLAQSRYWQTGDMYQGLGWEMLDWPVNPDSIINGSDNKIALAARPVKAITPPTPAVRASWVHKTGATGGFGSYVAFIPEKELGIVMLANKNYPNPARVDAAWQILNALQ
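20 mM phosphate pH 7.0 + 0.01% (detergent screen) or 0.0001% Triton X-100; 5.3 nM AmpC reagent; cpd preinc 15 min RT; nitrocefin (800 uM stock) to start; A480 q20 s × 4 min; Activity was normalised to no-enzyme and no-compound control wells.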
NS1 function inh: blocks influenza NS1 protein function. Potency, µM (highest dose often 46.1 µM), inactives show at the top dose activity, positive = more growth. 270,000 tested, 0.4% active; calls by dose curve; also: potency is read from the fitted curve at half-maximal effect; actives are rising curves; nearly all actives have a fitted effect of over 50% in size
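Compounds were scored for reversing the slow growth caused by influenza A NS1 in S. cerevisiae, measured by optical density at 600 nm. Assay medium contained 2% galactose at pH 6.0; NS1-free yeast of the same strain were the positive control.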
CHX counter: counter-screen for Shiga toxin inhibitors: cycloheximide protein synthesis inhibition; max response, %; AID 2314; 300,000 tested, 12% active; cell reporter, cycloheximide protein synthesis inhibition counterscreen; in the data active = max response mostly above about 13%, no sharp cut-off; inactive = mostly below about 14%; also: read at 38.3 µM for the half of the compounds with a filed dose; 0% is about no effect
AmpC inh no detg: inhibitors of E. coli AmpC beta-lactamase without detergent. AmpC nitrocefin hydrolysis, absorbance 480 nm, 0.0001% Triton. Potency, µM (doses to about 57.1 µM), for the others: at the top dose activity change, negative = inhibition, actives largely listed as inhibitors. 330,000 tested, 0.52% active. AID 485341;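 also: potency is read from the fitted curve at half-maximal effect; plate controls were no compound for no effect and no enzyme for full effect; nearly all actives have a fitted effect of over 20% in size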
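AmpC (5.3 nM in the dispensed reagent) in 20 mM phosphate pH 7.0 with 0.01% (detergent screen) or 0.0001% Triton X-100 was preincubated with compounds for 15 min at room temperature. Nitrocefin was then added from an 800 uM solution, and hydrolysis was followed at 480 nm.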
Starred values were filed as active, the others as inactive; ? = inconclusive; nt = no result given; [ ] = remark or other dose. Unless noted, calls follow the shape of the dose curve; as a rule, active = well fitted curve in the direction sought with a large enough effect; inconclusive = small, poorly fitted or top-dose-only effect, or another doubt; inactive = no such curve, though single readings can be large; an effect the other way counts as inactive or inconclusive.

SMILES	Shiga inhibitor	AmpC detergent	NS1 function inh	CHX counter	AmpC inh no detg
CC(C)(C)NC(=O)C(=O)NNC(=O)c1cccc(F)c1	44	-8%	nt	38*	-7%
CCOc1ccc(C(=O)Nc2ccc(-c3nc4cc(CC)ccc4o3)cc2)cc1	nt	10%	nt	nt	nt
CCOc1cc(/C=N/Nc2nncc(-c3ccccc3)n2)ccc1O	-6	-3%	nt	8	-26%
c1ccc(Nc2nc(-c3cccnc3)cs2)nc1	104*	-2%	4%	57*	-18%
O=C(CSc1nc2ccsc2c(=O)n1Cc1ccccc1Cl)NCc1ccc(Cl)cc1	nt	-2%	nt	nt	nt
N#C/C(=C/c1ccc(Cl)cc1)c1nc(-c2ccc(Br)cc2)cs1	nt	11%	nt	nt	nt
O=C(CCCC(=O)N1CCN(c2ccccc2F)CC1)c1ccccc1	59*	?	-20%	36*	43%
Cc1ccc2cccc(OCC(=O)Nc3ccc4c(c3)OCO4)c2n1	48	-7%	nt	-3	-28%
CCN(CC)c1ccc(/C=N\N2CCN(Cc3ccc(C)cc3)CC2)cc1	10	-10%	5%	-2	24%
O=C(NCc1ccco1)Nc1ccc(Br)cc1Cl	87*	1%	-39%	48*	-26%
Cc1ccc(-n2c(C)c(C)c3c(NCCO)ncnc32)cc1	61*	-1%	-1%	40*	30%
O=C(NC(=S)Nc1cccc(Cl)c1N1CCCCC1)c1ccc2c(c1)OCCO2	10	-19%	6%	20*	-32%
COc1ccc(OCC(=O)OCc2cc(=O)n3nc(C4CCCCC4)sc3n2)cc1	nt	-1%	nt	nt	nt
O=C(NCC1COc2ccccc2O1)c1ccccc1 (stereo not drawn)	103*	?	-85%	50*	-10%
O=C(O)/C=C/c1cnc2ccccc2n1	-5	-15%	nt	-3	-14%
O=C(Nc1ccc2c(c1)OCO2)c1c(F)cccc1F	75*	-13%	13%	33*	-22%
Cc1cc(Br)ccc1NC(=O)C1CCN(S(=O)(=O)c2ccc(Br)s2)CC1	nt	10%	nt	nt	nt
O=C(Nc1cc2c(cc1Br)OCCO2)c1cccnc1	66	17%	?	24*	-10%
CC(C)n1c(NCCO)nc2ccccc21	-11	-2%	-3%	-5	-7%
Cc1csc(NC(=O)CCCC(=O)c2ccccc2)n1	50*	5%	-8%	22*	-14%
CCN(CC)c1cc(C)c2cc(NC(=O)c3ccccc3F)ccc2n1	22	1%	-3%	16*	5%
COc1cccc(N2CCN(C(=O)c3c(C)oc4ncnc(N5CCCCC5)c34)CC2)c1	nt	-1%	nt	nt	nt
CCCCOC(=O)c1ccc(NC(=O)c2ccoc2C)cc1	70*	-2%	-14%	29*	-32%
Cc1ccc(C(=O)Nc2cccc(C(=O)NCc3ccccc3)c2)cc1	23	?	-11%	15*	-31%
CN(C)c1ccc(-c2nc3ccccc3n2C)cc1	15	-15%	-82%	24*	-21%
SMILES	Shiga inhibitor	AmpC detergent	NS1 function inh	CHX counter	AmpC inh no detg
CCCn1cc(SCC(=O)NCc2ccco2)c2ccccc21	16	-10%	-72%	9	-19%
COc1cccc(/C=N/NC(=O)C(C)n2nnc3ccccc32)c1 (stereo not drawn)	23	-4%	-5%	25*	-24%
CC1(C)CN=C(N(Cc2ccccc2)C(=O)Nc2ccccc2)S1	76*	5%	-10%	65*	-29%
CCC1CSC(Nc2ccc(C(=O)/C=C/c3ccc(Oc4ccccc4)cc3)cc2)=N1 (stereo not drawn)	30*	2%	19%	47*	-24%
Cc1ccc(SC[C@H](c2ccccc2)N2CCN(CCc3ccccc3)CCC2=O)cc1	59*	-5%	-43%	33*	56%
COc1ccccc1NC(=O)Nc1ccc2c(c1)nnn2C	50*	1%	1%	57*	-25%
CCOc1cc(CNC(=O)c2ccc(Cn3c(=O)c4cccn4c4cccnc43)cc2)ccc1OC	nt	-2%	nt	nt	nt
O=C(CCCN1C(=O)CCC1=O)Nc1ccc2c(c1)OCCO2	92*	-6%	1%	22*	-31%
Cc1ccc(C(=O)c2c3ccc([N+](=O)[O-])cc3[n+]([O-])n2CCCN)cc1	nt	-2%	nt	nt	26%
COc1cc(C(=O)Nc2ccc(-n3cnnn3)c(C)c2)cc(OC)c1OC	-5	?	-4%	-2	-5%
CSc1cccc(NC(=O)c2ccc(CN3CCc4ccccc4C3)cc2)c1	22	-8%	-53%	13	-45%
Cc1ccc(N2CC(NC(=O)CCc3ccccc3)CC2=O)cc1C (stereo not drawn)	nt	0%	nt	nt	nt
COc1ccc(/C=C2/C(=O)N(c3nc4ccccc4s3)N=C2CSc2ccc(Cl)cc2)cc1	14	-12%	11%	14*	16µM*
COc1cc(CNCCCCO)ccc1OCc1ccccc1F	57*	3%	-3%	18*	-9%
COCCCNC(=S)NNC(=S)Nc1cccc(Cl)c1	90*	-3%	-37%	28*	-33%
COc1cc(NC(=O)CC2C(=O)N(c3cccc(C)c3)C(=O)N2Cc2ccco2)cc(OC)c1 (stereo not drawn)	nt	2%	nt	nt	nt
CC1=C(C(=O)OCC2CCCO2)C(c2ccc(Cl)c(Cl)c2)NC(=O)N1 (stereo not drawn)	-15	-8%	-4%	-2	30%
Cc1cc(C(=O)N/N=C/c2ccco2)n[nH]1	46	-2%	3%	29*	-6%
O=C(/C=C/c1c(Cl)cccc1Cl)Nc1ccncc1	36	?	-60%	13*	-35%
Cc1nc2ccccc2nc1-c1ccc(N=[N+]([O-])c2ccc(-c3nc4ccccc4nc3C)cc2)cc1	nt	nt	-8%	nt	nt
Cc1ccc(SCC(=O)NCCN2C(=O)CSC2=O)cc1C	29	-11%	1%	26	0%
CC(C)(C)c1ccc(C(=O)NC(=S)NCc2ccco2)cc1	71	1%	-38%	24*	-46%
COCC1CCCCN1C(=O)c1ccc2oc(CCCc3ccccc3)nc2c1 (stereo not drawn)	61*	-2%	-17%	37*	204%
CC(C)CNC(=O)CSc1ccc(S(=O)(=O)N2CCN(C)CC2)cn1	nt	-14%	nt	nt	-5%
Cc1ccc(NC(=O)n2ncc3c(C)cccc32)c(C)c1	34*	0%	-6%	38*	-31%
SMILES	Shiga inhibitor	AmpC detergent	NS1 function inh	CHX counter	AmpC inh no detg
COc1ccc2c(c1)NC(c1ccc(Cl)cc1)=NC(c1cccs1)=N2	nt	21%	nt	nt	nt
COc1ccc(NC(=O)Nc2ccc3c(c2)CC(=O)N([C@H](C)CO)C[C@@H](C)[C@H](CN(C)C(=O)Nc2ccccc2)O3)cc1	nt	nt	nt	nt	165%
CCCc1c(C(=O)Nc2ccc(F)cc2F)cnn1-c1ccccc1	12	-4%	-33%	17*	-14%
CN1CCC(=O)N([C@H](CC#N)c2ccccc2)CC1	4	-1%	3%	-2	-12%
Cc1cc(F)ccc1S(=O)(=O)N1CCCOC1CNC(=O)C(=O)NC1CCCCC1 (stereo not drawn)	-1	2%	13%	1	-1%
CCCCn1c(CNC(=O)C23CC4CC(CC(C4)C2)C3)nnc1SCC(=O)Nc1ccc(F)cc1	nt	13%	nt	nt	nt
COc1ccc(OC)c(N=c2oc3c(OC)cccc3cc2C(=O)NCc2ccco2)c1	54	?	4%	-1	-15%
O=C(OCC(=O)N1CCC(Cc2ccccc2)CC1)c1ccccc1	79*	-4%	nt	55*	-11%
Cc1ccc(OCC(O)CN2CCN(Cc3ccc4c(c3)OCO4)CC2)c(C)c1 (stereo not drawn)	-16	-16%	-11%	-3	52%

Source: PubChem
